We go through 40 compounds from PubChem BioAssay (NCI).

Molecules are shown by their SMILES. Compounds without any hit were thinned out: in the full panel of roughly 79,000, 15% have a hit. Values without a mark were called inactive. Calls of active or inactive are those of the source. Rule as the data show it: active = growth inhibition above about 70%; inactive = the rest.

The nature of the first test: NCI Yeast Anticancer Drug Screen. Data for the rad50 strain (AID 155).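 Also: 0% = growth of vehicle-only cultures of the same strain.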 To be noted: S. cerevisiae rad50 strain growth inhibition; at 50.0 µM; hits give high values. Summed up:
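Inhibition values express reduced yeast growth in compound-treated cultures relative to vehicle-treated controls.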
On to `CN(C)c1ccc(C=O)cc1[N+](=O)[O-]`, for which the growth inhibition is 2.75%.

With `Nc1nc2c(c(-c3cccc(Cl)c3)n1)COC/C2=C\c1cccc(Cl)c1`, the growth inhibition was 26.3%.

Consider `Cc1cccc(CSc2nc(N)nc3ncn(C4CC(O)C(CO)O4)c23)n1` (stereo not given), for which the growth inhibition was -20.9%.

Take `O=C(O)COc1ccccc1-c1ccccc1`: the growth inhibition is -34.4%.

As to `Cc1nc(N)nc(-c2ccccc2)c1N=Nc1ccccc1Br`, the growth inhibition was 5.55%.

Regarding `CC(C)(C)C1CCC2c3c([nH]c4ccccc34)C3C(=O)N(c4ccc(C#N)cc4)C(=O)C3C2C1` (stereo not given), the growth inhibition is 53.3%.

Turning to `ClCC#CCCl`, the growth inhibition was 19.4%.

As for `O=C(N/N=C/c1ccc(Cl)cc1Cl)C(O)(c1ccccc1)c1ccccc1`, the growth inhibition was 17.4%.

On to `CCCCNCC(=O)O[C@]1(CC)C(=O)OCc2c1cc1n(c2=O)Cc2cc3ccccc3nc2-1`, for which the growth inhibition is 78% (active).

For `O=C(CN1C(=O)c2ccccc2C1=O)NCC(=O)N(C(=O)NC1CCCCC1)C1CCCCC1`, the growth inhibition was 23.1%.

`O=C(O)c1ccc(F)c([N+](=O)[O-])c1`: the growth inhibition was 7.15%.

Consider `O=C(NC1CCCCC1C1CCCCC1)c1ccc(Cl)cc1` (stereo not given), for which the growth inhibition was 1.55%.

On to `COc1ccc(C(=O)/C=C/c2cc(C(C)(C)C)c(O)c(C(C)(C)C)c2)cc1`, for which the growth inhibition is 17.4%.

On to `CC1(C)CCC2(C(=O)OC3OC(CO)C(O)C(O)C3O)CCC3(CO)C(=CCC4C5(C)CC(O)C(O)C(C)(C(=O)OC6OC(CO)C(O)C(O)C6O)C5CCC43C)C2C1` (stereo not given), for which the growth inhibition was 2.3%.

For the compound `CCCCCCCCCCCC(=O)OC(COC(N)=O)COc1ccc(Cl)cc1` (stereo not given), the growth inhibition is -34.2%.

As to `CC[P+](C)(Cc1ccccc1)c1ccccc1` (stereo not given), the growth inhibition is -0.75%.

With `O=[N+]([O-])c1cccnc1Sc1nc2ccccc2[nH]1`, the growth inhibition was 20.2%.

As to `Clc1ccc(/C=C2/c3ccccc3-c3nc4ccccc4cc32)cc1`, the growth inhibition was -1.1%.

`O=C(Cl)c1cc(I)c(I)c(I)c1`: the growth inhibition was 41%.

For `COc1ccc2c(C(=O)O)cc3c4ccccc4ncc3c2c1`, the growth inhibition is 9.4%.

Regarding `CC(=O)CC(=O)Nc1ccc(Cl)cc1`, the growth inhibition was -2.75%.

As to `NC(CSC(=O)c1ccccc1)C(=O)O` (stereo not given), the growth inhibition was -14.2%.

Turning to `CCN(CC)C(=O)Cc1c(C(=O)N(CC)CC)c(=O)nc2sccn12`, the growth inhibition was -27.2%.

In the case of `CC(=O)Nc1c([N+](=O)[O-])cc(C2CCCCC2)cc1[N+](=O)[O-]`, the growth inhibition was -8.05%.

Turning to `CCN(CC)CCn1cnc(C#N)c1N`, the growth inhibition was 4.45%.

As for `Nn1c(-c2ccccc2)n[nH]c1=O`, the growth inhibition is 18.7%.

For `CCc1ccc(NC(=S)NC(=O)C(C)Oc2ccccc2)cc1` (stereo not given), the growth inhibition is 39.5%.

For the compound `Cc1ccc(Cc2cc(=O)[nH]c(=O)[nH]2)cc1`, the growth inhibition was 0.2%.

With `N#Cc1cc2c(n(C3OC(CO)C(O)C(O)C3O)c1=S)CCCCCC2` (stereo not given), the growth inhibition was 31%.

For the compound `O=c1c(-c2c(-c3ccccc3)oc3ccc(Cl)cc3c2=O)c(-c2ccccc2)oc2ccc(Cl)cc12`, the growth inhibition is 18.9%.

For the compound `N#CC(c1ccccc1)N(CCc1ccccc1)C(=O)c1ccccc1` (stereo not given), the growth inhibition is -3.7%.

As to `Nc1[nH]c(=O)ncc1[N+](=O)[O-]`, the growth inhibition was 2.5%.

On to `Cc1nc2c(N3CCCCC3)ncnc2o1`, for which the growth inhibition was 7.3%.

On to `CCC1CN2CCc3cc(OC)c(OC)cc3C2CC1CCCl` (stereo not given), for which the growth inhibition is -8.6%.

With `COC(=O)C1(C)CCCC2(C)C1CCC1(O)C2CC2OC2(C(C)C)C1O` (stereo not given), the growth inhibition was -2.65%.

For the compound `N#C/C(=C\c1ccccc1)c1ccc(F)cc1F`, the growth inhibition was 33.2%.

Regarding `Cc1cc(=O)[nH]c(NN2C(Cl)C(=O)C2c2c(O)ccc3ccccc23)n1` (stereo not given), the growth inhibition was -8.2%.

On to `CC1=NN(c2cc(S(=O)(=O)O)ccc2Cl)C(=O)C1N=Nc1ccccc1` (stereo not given), for which the growth inhibition is -23.3%.

Consider `CC(C(=O)O)C(C)C(=O)O` (stereo not given), for which the growth inhibition is 3.3%.

As to `CCN(CC)C(=O)c1ccncc1C(=O)c1ccncc1`, the growth inhibition is -1.2%.

Another test can be described thus: NCI Yeast Anticancer Drug Screen. Data for the mec2-1 strain (AID 157). To be noted: S. cerevisiae mec2-1 strain, at 50.0 µM, hits give high values. The method in brief: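 Vehicle-treated cultures served as reference for growth inhibition of compound-exposed mec2-1 yeast.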
Consider `CN(C)c1ccc(C=O)cc1[N+](=O)[O-]`, for which the growth inhibition is 6.25%.

For the compound `Nc1nc2c(c(-c3cccc(Cl)c3)n1)COC/C2=C\c1cccc(Cl)c1`, the growth inhibition was 20.8%.

With `Cc1cccc(CSc2nc(N)nc3ncn(C4CC(O)C(CO)O4)c23)n1` (stereo not given), the growth inhibition was 3.5%.

On to `O=C(O)COc1ccccc1-c1ccccc1`, for which the growth inhibition is -13.7%.

On to `Cc1nc(N)nc(-c2ccccc2)c1N=Nc1ccccc1Br`, for which the growth inhibition is 0.15%.

Regarding `CC(C)(C)C1CCC2c3c([nH]c4ccccc34)C3C(=O)N(c4ccc(C#N)cc4)C(=O)C3C2C1` (stereo not given), the growth inhibition was 50.2%.

Consider `ClCC#CCCl`, for which the growth inhibition was -10.9%.

Take `O=C(N/N=C/c1ccc(Cl)cc1Cl)C(O)(c1ccccc1)c1ccccc1`: the growth inhibition is 16.1%.

With `CCCCNCC(=O)O[C@]1(CC)C(=O)OCc2c1cc1n(c2=O)Cc2cc3ccccc3nc2-1`, the growth inhibition is 66.8%.

On to `O=C(CN1C(=O)c2ccccc2C1=O)NCC(=O)N(C(=O)NC1CCCCC1)C1CCCCC1`, for which the growth inhibition is 2.3%.

On to `O=C(O)c1ccc(F)c([N+](=O)[O-])c1`, for which the growth inhibition was -16.6%.

`O=C(NC1CCCCC1C1CCCCC1)c1ccc(Cl)cc1` (stereo not given): the growth inhibition is 2.5%.

As to `COc1ccc(C(=O)/C=C/c2cc(C(C)(C)C)c(O)c(C(C)(C)C)c2)cc1`, the growth inhibition was -1.2%.

As to `CC1(C)CCC2(C(=O)OC3OC(CO)C(O)C(O)C3O)CCC3(CO)C(=CCC4C5(C)CC(O)C(O)C(C)(C(=O)OC6OC(CO)C(O)C(O)C6O)C5CCC43C)C2C1` (stereo not given), the growth inhibition is 4.45%.

For the compound `CCCCCCCCCCCC(=O)OC(COC(N)=O)COc1ccc(Cl)cc1` (stereo not given), the growth inhibition is -59.5%.

As for `CC[P+](C)(Cc1ccccc1)c1ccccc1` (stereo not given), the growth inhibition was 1.6%.

Turning to `O=[N+]([O-])c1cccnc1Sc1nc2ccccc2[nH]1`, the growth inhibition is 17.9%.

In the case of `Clc1ccc(/C=C2/c3ccccc3-c3nc4ccccc4cc32)cc1`, the growth inhibition is 24%.

In the case of `O=C(Cl)c1cc(I)c(I)c(I)c1`, the growth inhibition was 47.3%.

`COc1ccc2c(C(=O)O)cc3c4ccccc4ncc3c2c1`: the growth inhibition was 6.65%.

On to `CC(=O)CC(=O)Nc1ccc(Cl)cc1`, for which the growth inhibition was -27.9%.

Consider `NC(CSC(=O)c1ccccc1)C(=O)O` (stereo not given), for which the growth inhibition is -3.45%.

Turning to `CCN(CC)C(=O)Cc1c(C(=O)N(CC)CC)c(=O)nc2sccn12`, the growth inhibition is -15.8%.

Consider `CC(=O)Nc1c([N+](=O)[O-])cc(C2CCCCC2)cc1[N+](=O)[O-]`, for which the growth inhibition is -7.25%.

`CCN(CC)CCn1cnc(C#N)c1N`: the growth inhibition was 1.05%.

As to `Nn1c(-c2ccccc2)n[nH]c1=O`, the growth inhibition is -15.7%.

On to `CCc1ccc(NC(=S)NC(=O)C(C)Oc2ccccc2)cc1` (stereo not given), for which the growth inhibition is 21.6%.

On to `Cc1ccc(Cc2cc(=O)[nH]c(=O)[nH]2)cc1`, for which the growth inhibition is -8.25%.

On to `N#Cc1cc2c(n(C3OC(CO)C(O)C(O)C3O)c1=S)CCCCCC2` (stereo not given), for which the growth inhibition is 19.5%.

`O=c1c(-c2c(-c3ccccc3)oc3ccc(Cl)cc3c2=O)c(-c2ccccc2)oc2ccc(Cl)cc12`: the growth inhibition was 3.9%.

As for `N#CC(c1ccccc1)N(CCc1ccccc1)C(=O)c1ccccc1` (stereo not given), the growth inhibition is 1.7%.

As to `Nc1[nH]c(=O)ncc1[N+](=O)[O-]`, the growth inhibition was -4.1%.

As to `Cc1nc2c(N3CCCCC3)ncnc2o1`, the growth inhibition is -0.85%.

For the compound `CCC1CN2CCc3cc(OC)c(OC)cc3C2CC1CCCl` (stereo not given), the growth inhibition was 4.05%.

Take `COC(=O)C1(C)CCCC2(C)C1CCC1(O)C2CC2OC2(C(C)C)C1O` (stereo not given): the growth inhibition was -21.4%.

In the case of `N#C/C(=C\c1ccccc1)c1ccc(F)cc1F`, the growth inhibition was 30.6%.

As for `Cc1cc(=O)[nH]c(NN2C(Cl)C(=O)C2c2c(O)ccc3ccccc23)n1` (stereo not given), the growth inhibition is -10.6%.

Consider `CC1=NN(c2cc(S(=O)(=O)O)ccc2Cl)C(=O)C1N=Nc1ccccc1` (stereo not given), for which the growth inhibition was -26.2%.

In the case of `CC(C(=O)O)C(C)C(=O)O` (stereo not given), the growth inhibition was 4.15%.

Consider `CCN(CC)C(=O)c1ccncc1C(=O)c1ccncc1`, for which the growth inhibition is -3.55%.
